# Results from PubChem BioAssay (NCI).
# About 79,000 compounds went through this panel and 15% of them were active in at least one assay; those are over-represented in the sample as a whole. Activity calls are given as the source filed them. No stated cut-off is given here; in the data, active means growth inhibition above about 70%; inactive means the rest.
# Test: NCI Yeast Anticancer Drug Screen. Data for the rad50 strain (AID 155);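 further: 0% = growth of vehicle-only cultures of the same strain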
# Settings: S. cerevisiae rad50 strain growth inhibition; at 50.0 µM; active compounds read high
# Summary of the method: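 DNA repair mutant yeast, compound exposure, growth read-out; inhibition is taken relative to vehicle.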
row,SMILES,growth inhibition
1,CN(/N=C(\C(=O)O)c1ccccc1)C1=NCCN1,-12% (inactive)
2,NNC(=O)CC(=O)Nc1ccccc1F,-7.9% (inactive)
3,CC(C)c1ccc(/C=C/C(=O)c2ccc([N+](=O)[O-])cc2)cc1,9.75% (inactive)
4,O=C(O)c1cccc(CO)c1O,3.25% (inactive)
5,COC(=O)C(C)(Cc1ccc2c(c1)nnn2C(C)=O)NC(C)=O (stereo unspecified),-11.4% (inactive)
6,CC[C@@]12CCC(=S)N(CCSc3ccccc3)[C@@H]1c1c(n(S(=O)(=O)c3ccc(OC)cc3)c3ccccc13)CC2,-38% (inactive)
7,CC(=O)OCC1OC(n2ncnc2CI)C(OC(C)=O)C(OC(C)=O)C1OC(C)=O (stereo unspecified),36.5% (inactive)
8,Cc1c(O)cc(O)c(C=O)c1C,6.05% (inactive)
9,Cc1cccc(C)c1NC(=O)/C(=N/NC(N)=S)C(C)C(=O)c1ccc(Cl)cc1 (stereo unspecified),12.6% (inactive)
10,O=C1C=C/C(=N/c2ccc(O)o2)c2ccccc21,36.8% (inactive)
11,Clc1ccccc1N=NNc1ccccc1Cl,15.8% (inactive)
12,NC1(c2ccccc2)CON=C(c2ccccc2)C1 (stereo unspecified),17.2% (inactive)
13,CC(=S)NNC(=O)c1ccncc1,-14.1% (inactive)
14,COc1ccc(OC)c(C(N)=O)c1,-0.1% (inactive)
15,Clc1ccc(N=Cc2ccccc2)cn1,-13.6% (inactive)
16,O=C1Cc2c([nH]c3c(Cl)cccc23)-c2ccccc2N1,-4.65% (inactive)
17,N#CC(CC(=O)c1ccccc1)c1ccccc1Cl (stereo unspecified),17.2% (inactive)
18,CCOC(=O)N1Cc2cc3ccc(OC)cc3nc2C1,6% (inactive)
19,Cc1ccc2ccccc2c1C(=O)c1ccccc1Cc1cccc2ccccc12,17.6% (inactive)
20,Cn1c(=O)c2c(nc(NCCO)n2Cc2ccccc2)n(C)c1=O,20.1% (inactive)
21,Cc1cc(S(=O)(=O)Nc2nnc3c4ccccc4cnn23)c(S)cc1Cl,-38% (inactive)

# Test: NCI Yeast Anticancer Drug Screen. Data for the mec2-1 strain (AID 157)
# Settings: S. cerevisiae mec2-1 strain, at 50.0 µM, active compounds read high
# Summary of the method: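 Compounds were applied to mec2-1 yeast cells. Their growth was then compared with that of vehicle-treated cultures to give growth inhibition.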
row,SMILES,growth inhibition
1,COc1ccc2c(c1)Sc1c(Cl)c3c(c(Cl)c1=N2)Sc1cc(OC)ccc1N=3,-4.75% (inactive)
2,COc1nc(NC2OC(COC(C)=O)C(OC(C)=O)C(OC(C)=O)C2OC(C)=O)c(C(=O)CCl)c(=O)[nH]1 (stereo unspecified),6.5% (inactive)
3,O=C(O)C(Cc1ccc2c(c1)CCC2)(Cc1ccc2c(c1)CCC2)C(=O)O,13.3% (inactive)
4,Clc1cccc(Cl)c1C1SCc2nc3ncccc3n21 (stereo unspecified),16.6% (inactive)
5,COc1cccc(C2N(Cc3ccccc3OC)CCCN2Cc2ccccc2OC)c1,11.8% (inactive)
6,O=C(O)CC1CC2CC(=O)C1C2 (stereo unspecified),-30.7% (inactive)
7,CSCCCCCSC,-27.1% (inactive)
8,CCOC(=O)C1=C(C)NC(=O)NC1c1ccc(N(C)C)cc1 (stereo unspecified),-4.05% (inactive)
9,CCc1cccc(CC)c1N=Cc1ccccc1O,11% (inactive)
10,NC(=O)c1cc(Cl)ccc1O,12.5% (inactive)
11,c1ccc(CCc2cccnc2)nc1,-4.5% (inactive)
12,Nc1c2cc3c(cc2c[n+]2ccc4ccccc4c12)OCO3,44% (inactive)
13,O=C1CCCC/C1=C1/SC(=Nc2ccccc2)C(=Nc2ccccc2)N1c1ccccc1,16.1% (inactive)
14,CCCOc1ccc(OCC(=O)c2ccccc2)cc1,-32.5% (inactive)
15,CCCCOC(=O)NC(=O)c1cc2cc(I)cc(I)c2oc1=O,5.8% (inactive)
16,N#CCCCCBr,6.95% (inactive)
17,O=C1OC(=O)c2c1ccc1ccccc21,-21.6% (inactive)
18,CCOC(=O)C[n+]1ccc(C(=O)OCC)cc1,-15.2% (inactive)
19,C=C1OC(=O)C(N)=C1C(C)=O,23.7% (inactive)
20,CN(/N=C(\C(=O)O)c1ccccc1)C1=NCCN1,-7.95% (inactive)

row,SMILES,growth inhibition
1,NNC(=O)CC(=O)Nc1ccccc1F,-16.9% (inactive)
2,CC(C)c1ccc(/C=C/C(=O)c2ccc([N+](=O)[O-])cc2)cc1,2.2% (inactive)
3,O=C(O)c1cccc(CO)c1O,-10.5% (inactive)
4,COC(=O)C(C)(Cc1ccc2c(c1)nnn2C(C)=O)NC(C)=O (stereo unspecified),-1.25% (inactive)
5,CC[C@@]12CCC(=S)N(CCSc3ccccc3)[C@@H]1c1c(n(S(=O)(=O)c3ccc(OC)cc3)c3ccccc13)CC2,-18.1% (inactive)
6,CC(=O)OCC1OC(n2ncnc2CI)C(OC(C)=O)C(OC(C)=O)C1OC(C)=O (stereo unspecified),8.35% (inactive)
7,Cc1c(O)cc(O)c(C=O)c1C,-4.2% (inactive)
8,Cc1cccc(C)c1NC(=O)/C(=N/NC(N)=S)C(C)C(=O)c1ccc(Cl)cc1 (stereo unspecified),6.35% (inactive)
9,O=C1C=C/C(=N/c2ccc(O)o2)c2ccccc21,52.3% (inactive)
10,Clc1ccccc1N=NNc1ccccc1Cl,-2.4% (inactive)
11,NC1(c2ccccc2)CON=C(c2ccccc2)C1 (stereo unspecified),5.85% (inactive)
12,CC(=S)NNC(=O)c1ccncc1,6.05% (inactive)
13,COc1ccc(OC)c(C(N)=O)c1,13.8% (inactive)
14,Clc1ccc(N=Cc2ccccc2)cn1,22.1% (inactive)
15,O=C1Cc2c([nH]c3c(Cl)cccc23)-c2ccccc2N1,14.6% (inactive)
16,N#CC(CC(=O)c1ccccc1)c1ccccc1Cl (stereo unspecified),24.9% (inactive)
17,CCOC(=O)N1Cc2cc3ccc(OC)cc3nc2C1,-4.15% (inactive)
18,Cc1ccc2ccccc2c1C(=O)c1ccccc1Cc1cccc2ccccc12,2.65% (inactive)
19,Cn1c(=O)c2c(nc(NCCO)n2Cc2ccccc2)n(C)c1=O,9.95% (inactive)
20,Cc1cc(S(=O)(=O)Nc2nnc3c4ccccc4cnn23)c(S)cc1Cl,-24.4% (inactive)
